# Screening data (PubChem BioAssay)
# Shown are actives, neighbours in structure and some others; about 4% of the full set was active somewhere.
# MazEF act = activators of E. coli MazEF toxin-antitoxin RNase | 350,000 tested, 0.32% active | activation, % at 20 µM | FAM/BHQ RNA-DNA oligo cleavage fluorescence, 5 h; in the data active means activation above about 50%
# Target sequence (P0AE70 whole entry, looked up): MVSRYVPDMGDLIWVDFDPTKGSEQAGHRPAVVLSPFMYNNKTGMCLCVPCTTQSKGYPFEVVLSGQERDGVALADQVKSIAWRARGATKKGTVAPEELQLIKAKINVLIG
# Mtb bLac sens = beta-lactam sensitization of Mtb H37Rv. M. tuberculosis H37Rv growth with meropenem, percent inhibition. 330,000 tested, 0.27% active. inhibition, % at 25 µM; call rule not given here;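 further: growth measured after seven days incubation then overnight dye step; 0% = bacteria only wells and 100% = bacteria with antibiotic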
# GDH-TPI counter = GDH-TPI coupled enzyme inhibition counter-screen. GDH-TPI coupled enzyme counterscreen, NADH absorbance. inhibition, % at 4.8 µM. 360,000 tested, 1.2% active. AID 588335;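 further: 0% = DMSO wells and 100% = wells lacking the enzyme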
# FBA Mtb inh = inhibitors of M. tuberculosis fructose-bisphosphate aldolase; P9WQA3; purified M. tuberculosis FBA, fluorescence read-out; inhibition, % at 1 µM; 360,000 tested, 2.3% active; AID 588726; in the data active means inhibition above about 27%;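 further: 0% = vehicle and 100% = reference inhibitor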
# CCHF vOTU inh = blocks the CCHF virus ovarian tumor domain protease; inhibition, % at 11.5 µM; CCHFV vOTU protease, Pep-AMC fluorescence; AID 651958; 370,000 tested, 0.55% active; further: 0% = vehicle wells with enzyme and 100% = no enzyme wells
# Active calls of the source: *; ? = inconclusive; nt = no result given; + = active, no number. Unless noted, no stated cut-off is given here; in the data, active means inhibition above about 30%; inactive means the rest.
SMILES,MazEF act,Mtb bLac sens,GDH-TPI counter,FBA Mtb inh,CCHF vOTU inh
Cc1ccc(S(=O)(=O)N2[C@@H](c3ccc(Cl)cc3)C(C(=O)O)=CC[C@H]2c2ccc(C(C)C)cc2)cc1,-2,1,10,-1,27
CCCCNC(=O)C[C@@H]1C(=O)N(CCc2ccc(Cl)cc2)/C2=C/CCCCC[C@@]21C(=O)OCC,nt,nt,nt,nt,12
Cc1cc(NS(=O)(=O)c2ccc(NC(=O)Cc3ccc(Cl)c(F)c3)cc2)no1,nt,nt,nt,nt,1
O=C(NCCN1CCOCC1)c1cc2c(=O)n3ccccc3nc2n1Cc1ccccc1,0,2,16,+,-312
CCOC(=O)[C@]12CCCC3=C1N(CCC3)C(=O)[C@@H](CC(=O)N1CCOCC1)C2,nt,nt,nt,nt,-10
S=c1[nH]nc(-c2ccccc2)n1/N=C/c1ccc(-c2ccccc2Cl)o1,-9,5,28,-5,1
COc1ccccc1NC(=O)NC1(C(=O)N2CCC(C)CC2)CCCCC1,6,-5,6,-1,-3
COc1ccc(-c2cc(-c3nnc(SCC(=O)N4CCOCC4)n3N)[nH]n2)cc1,nt,nt,nt,nt,2
O=C(Nc1nc2ccccc2n1CCN1CCOCC1)c1ccccc1,6,43,10,-2,9
O=C(N/N=C/c1ccc(-c2cccc(C(F)(F)F)c2)o1)c1ccccc1Br,-43,4,54*,2,6
Cc1ccc(-n2c(SCC(=O)Nc3ccccc3-c3ccccc3)nnc2-c2ccco2)cc1,nt,nt,nt,nt,6
COC(=O)C1=CN(C(C)C)C=C(C(=O)OC)C1c1cc(Br)c(OC)c(OC)c1,-2,-9,6,154*,-236
COc1cc(C2NC(=O)NC(C)=C2C(=O)OC2CCCCC2)cc(Cl)c1O (stereo not given),-23,-2,5,184*,1
CCn1c2ccccc2c2cc(C=NNC(=O)CSc3nc4ccccc4c(=O)n3-c3ccccc3)ccc21,nt,nt,nt,nt,1
COc1ccc(/C=N/Nc2cc(OC)ncn2)cc1,-2,2,31*,-2,9
CCCn1nc(-c2ccccc2)c2nc3ccccc3nc21,+,1,nt,nt,-6
CCCCc1nc(C(N)=O)c2[nH]c(=O)n(-c3ccccc3F)c2n1,2,?,5,136*,nt
CCOc1ccc(C2OC34CCCCC3C(C#N)(C#N)C2(C#N)C(=N)O4)cc1OC (stereo not given),13,2,-3,75*,nt
COc1ccc(-c2nc3c(s2)CN(S(C)(=O)=O)CC3)cc1OC,0,1,3,127*,-59
CCC(C)NS(=O)(=O)c1ccc(NC(=O)c2cccs2)cc1 (stereo not given),-3,0,0,0,7
COc1ccc(N2CCc3c(C)nc4c(OC)cccc4c32)cc1,-1,-1,11,1,1
Cc1cc(C=C2C(=O)c3ccccc3C2=O)c(C)n1-c1ccccc1,156*,58,1,-6,6
O=C1c2[nH]nc(-c3ccccc3)c2C(c2cccc(C(F)(F)F)c2)N1c1ccccc1 (stereo not given),nt,nt,nt,nt,15
O=C(Nc1cccc(/C=C/c2nc3ccccc3c(=O)[nH]2)c1)c1ccccc1Cl,-4,60,49*,-2,-4
OCCN1CCN(c2ncnc3c2sc2nc(N4CCOCC4)c4c(c23)CCC4)CC1,-2,4,44*,20,1
SMILES,MazEF act,Mtb bLac sens,GDH-TPI counter,FBA Mtb inh,CCHF vOTU inh
C=CCN(C)CC#Cc1ccccc1C,nt,nt,nt,nt,-4
COc1ccccc1/C=C/C=N/NC(=O)c1cc(-c2ccco2)[nH]n1,8,88,32*,-1,0
Cc1cc(C)nc(N2CCC(C(=O)N(C)CCc3ccccc3)CC2)n1,nt,nt,nt,nt,7
COC(=O)c1sc(-c2ccc(Cl)cc2)cc1NC(=O)c1ccccc1C(=O)O,-7,-4,32*,2,5
COC(=O)[C@]12C[C@H](CC(=O)NCc3ccc(C)o3)C(=O)N(CCc3ccc(OC)c(OC)c3)C1=C[C@H](C1CCCC1)O[C@@H]2C,nt,nt,nt,nt,6
C[C@@H]1ON(C)[C@H]2C[C@H]3c4[nH]c5cccc(-c6ccccc6F)c5c4CCN3C(=O)[C@@H]12,nt,nt,nt,nt,-59
CN(C)c1ccc(C(=O)c2ccc(N(C)C)cc2)cc1,14,?,40*,2,7
COc1cc(-c2cc3nc4ccccc4n3c(N)c2C#N)cc(OC)c1OC,-26,3,9,+,-114
COC(=O)[C@]12C[C@H](CC(=O)N3CCN(C(=O)C4CC4)CC3)C(=O)N(CCc3ccc(OC)c(OC)c3)C1=C[C@H](C1CCCC1)O[C@@H]2C,nt,nt,nt,nt,0
COc1cc(OC)cc(-c2c(C#Cc3ccsc3)c3cc(-c4ccc5[nH]ccc5c4)ccc3n2C)c1,-15,-1,44*,12,18
O=[N+]([O-])c1cccc(N/N=C/c2cc([N+](=O)[O-])ccc2O)c1,12,-4,23,-4,13
C#CCCC(=O)O[C@H]1CCC[C@@]2(C(=O)N(Cc3ccccc3)c3ccccc32)[C@H]1NC(=O)CCc1ccccc1,nt,nt,nt,nt,6
